PubChem BioAssay AID1851 (National Center for Advancing Translational Sciences (NCATS), 2009)
The whole screen tested about 16,000 compounds, of which about 2,600 (16%) were called active. Inconclusive results (about 20%) are left out. Only a sample is shown. Values without a mark were called inactive. The call rests on the fitted dose curve; in most records, active means well fitted curve in the direction sought with a large enough effect; inconclusive means small, poorly fitted or top-dose-only effect, or effect the other way; inactive means no such curve, though single readings can be large or run the other way.
On the % scale 0 is the no-effect control and ±100 the full control effect.

These compounds were tested against Cytochrome P450 2D6 (Homo sapiens) (UniProt P10635) (assay: Cytochrome panel assay with activity outcomes). Details: recombinant CYP, pro-luciferin dealkylation, luminescence, p450-cyp2d6; series mostly up to 57.1 µM.
Cytochrome P450 2D6 (Homo sapiens), sequence (P10635 whole entry, looked up): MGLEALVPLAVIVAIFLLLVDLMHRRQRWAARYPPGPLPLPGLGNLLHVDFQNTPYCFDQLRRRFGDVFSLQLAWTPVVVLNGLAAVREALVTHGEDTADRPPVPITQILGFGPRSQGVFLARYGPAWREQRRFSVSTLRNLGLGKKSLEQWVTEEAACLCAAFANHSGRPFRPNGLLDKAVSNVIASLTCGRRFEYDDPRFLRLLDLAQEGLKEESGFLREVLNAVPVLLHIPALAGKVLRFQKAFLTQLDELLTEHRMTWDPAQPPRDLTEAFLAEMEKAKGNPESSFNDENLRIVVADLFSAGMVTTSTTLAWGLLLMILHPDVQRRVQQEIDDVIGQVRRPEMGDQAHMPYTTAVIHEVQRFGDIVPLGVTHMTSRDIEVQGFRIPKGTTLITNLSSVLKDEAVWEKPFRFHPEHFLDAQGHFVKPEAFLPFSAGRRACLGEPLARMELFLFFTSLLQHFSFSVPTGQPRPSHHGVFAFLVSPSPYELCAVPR
With `CC1CCN(CC[C@@H]2CCCN2S(=O)(=O)c2cccc(O)c2)CC1` the AC50 was 15.8 µM (active).
`CS(=O)(=O)N1CCC[C@@]2(CCN(c3ncccn3)C2)C1` was tested, and the AC50 was “inactive”.
With `C/C(=N\NC(=O)C1CC1c1ccccc1)c1cccs1` (stereo unspecified) the AC50 was “inactive”.
In the case of `COc1ccc(-n2c(SC)nc(O)c(Cc3ccccc3)c2=O)cc1`, the AC50 is reported as “inactive”.
Work on `O=C1[C@@H]2[C@H]3[C@H](O)[C@H](O)C/C(=N/OCc4ccccc4)[C@H]3CC[C@H]2C(=O)N1c1ccc(F)cc1F` yielded an activity, negative = inhibition of -7.87% [at 11.4 µM].
`CS(=O)(=O)c1ccc([C@H](O)[C@H](CO)NC(=O)C(Cl)Cl)cc1` was tested, and the AC50 was “inactive”.
`c1ccc(N2CCN(CCCOc3ccc4c(c3)OCO4)CC2)cc1` was tested, and the AC50 was 0.126 µM (active).
In the case of `COc1nc(OCCNC(C)=O)nc(N(C)C)n1`, the AC50 is reported as “inactive”.
For `CC(C)=NO[C@@H](C)c1cn([C@@H]2COC[C@@H]2O)nn1`, the activity, negative = inhibition was 14.3% [at 11.4 µM].
In the case of `CCC(=O)OCc1c(C(F)(F)F)nn(C)c1Sc1ccc(F)cc1`, the AC50 is reported as “inactive”.
`O=C(N/N=C/c1ccc(Sc2nc3ccccc3s2)c([N+](=O)[O-])c1)c1ccccn1` was tested, and the AC50 was “inactive”.
For `CN(C)CCCN1c2ccccc2Sc2cnccc21`, the AC50 was 1.58 µM (active).
Compound `O=c1[nH][nH]c(=S)c(=O)[nH]1` has an activity, negative = inhibition of 0.16% [at 11.4 µM].
`CCOC(=O)c1sc(=N)n(-c2ccc(OC)cc2)c1C` was tested, and the AC50 was “inactive”.
With `COc1cccc(OCc2nnc(SCC(=O)NCc3ccco3)n2C)c1` the AC50 was “inactive”.
In the case of `Cc1[nH]nc(-c2ccc(OCc3cnn(-c4ccccc4)c3)cc2O)c1Oc1ccccc1F`, the AC50 is reported as 11.2 µM (active).
`O=[N+]([O-])c1ccc(CSc2ncnc3c2ncn3[C@@H]2O[C@@H](CO)[C@@H](O)[C@H]2O)cc1` was tested, and the AC50 was “inactive”.
For `O=S(=O)(c1ccccc1)N1CCC[C@@]2(CCN(c3ccccc3)C2)C1`, the AC50 was “inactive”.
With `FC(F)(F)c1ccccc1-c1nc(NCc2cccnc2)c2ccccc2n1` the AC50 was 15.8 µM (active).
`CC1=NN(c2ccccc2)C(=O)/C1=C\c1c(C)[nH]n(-c2ccccc2)c1=O` was tested, and the AC50 was “inactive”.
`O=C(c1cccs1)N1CCN(C(=O)C(c2ccccc2)c2ccccc2)CC1` was tested, and the AC50 was 10 µM (active).
`O=C(Nc1ccc(S(=O)(=O)N2CCCC2)cc1)c1ccc(CN2CCOCC2)cc1` was tested, and the AC50 was 5.01 µM (active).
With `O=C(Nc1ccccc1C(=O)NCC1CCCO1)c1ccc(Cl)cc1Cl` (stereo unspecified) the AC50 was “inactive”.
With `Cc1cccc(C)c1NC(=O)Nc1ccc(S(N)(=O)=O)cc1` the activity, negative = inhibition was -10.2% [at 11.4 µM].
For `CN1CCN(c2ncncc2-c2ccc(C(=O)N(C)C)cc2)CC1`, the AC50 was 0.251 µM (active).
`Cc1cc(=O)oc2cc(O)ccc12` showed an activity, negative = inhibition of 0.168% [at 25.6 µM].
With `O=C1c2ccccc2C(=O)C1c1ccccc1` the AC50 was “inactive”.
`Cc1cc(C)c2c(SCc3ccc(Cl)cc3Cl)nc(N)nc2n1` showed an activity, negative = inhibition of -17.3% [at 11.4 µM].
For `Cc1sc(NC(=O)c2ccc(OCC(C)C)cc2)c(C(N)=O)c1-c1ccc(Cl)cc1Cl`, the AC50 was “inactive”.
With `CC(=O)NS(=O)(=O)c1ccc(NC(=S)NC(=O)c2ccco2)cc1` the AC50 was “inactive”.
For `O=c1[nH]ccc2c(O)cccc12`, the AC50 was “inactive”.
In the case of `CCNc1ncc2nc(CCc3ccccc3)c(=O)n(CCOC)c2n1`, the AC50 is reported as 0.398 µM (active).
For `COCc1c(C(=O)OCC(=O)N2c3ccccc3NC(=O)C2(C)C)oc2ccccc12`, the AC50 was “inactive”.
`Cc1ccc(C(C(=O)NC2CCCCC2)N2CCN(C(=O)c3ccco3)CC2)cc1` (stereo unspecified) was tested, and the AC50 was “inactive”.
`CO/N=C(\C)CCN1CCCc2nc(C)c(C)cc21` was tested, and the AC50 was 3.98 µM (active).
For `CN(C)Cc1ccccc1-c1nc(N2CCOCC2)c2ccccc2n1`, the AC50 was 7.94 µM (active).
In the case of `Cc1nn(-c2ccccc2)c2c1C(c1ccc(O)c(O)c1)N1C(=N2)C(Nc2ccccc2)=Nc2ccccc21` (stereo unspecified), the AC50 is reported as “inactive”.
In the case of `Cc1ccc([N+](=O)[O-])cc1NC(=S)NC(=O)C(C)(C)C`, the AC50 is reported as “inactive”.
In the case of `O=C1c2ccccc2-c2ccc(N(Cc3ccc(Br)cc3)Cc3ccc(Br)cc3)cc21`, the activity, negative = inhibition is reported as -1.8% [at 11.4 µM].
In the case of `COc1ccccc1OCCCOc1ccc([N+](=O)[O-])cc1Cl`, the AC50 is reported as 11.2 µM (active).
`Cc1ccc(C(C(=O)NC2CCCCC2)N(CC2CCCO2)C(=O)CNC(=O)c2cccs2)cc1` (stereo unspecified) was tested, and the AC50 was 10 µM (active).
`CCCn1nc2cc(C(=O)NCc3ccc(C)cc3)ccc2c1OC` was tested, and the AC50 was “inactive”.
In the case of `O=S(=O)(CC(O)COc1ccccc1Cl)c1ccccc1` (stereo unspecified), the AC50 is reported as “inactive”.
Compound `O=C(O)c1ccccc1-c1ccccc1C(=O)Nc1ccc2c(c1)Cc1cc(F)ccc1-2` has an activity, negative = inhibition of -13.4% [at 11.4 µM].
`CCCCNC(=O)NS(=O)(=O)c1ccc(C)cc1` was tested, and the AC50 was “inactive”.
With `COc1ccc(N2C(N)=NC(N)=NC2(C)C)cc1` the AC50 was 14.1 µM (active).
